For eight compounds, growth results are on record in PubChem BioAssay (NCI).

Each structure is given as a SMILES string. This is part of a sample that, as a whole, favours compounds with a hit. Of some 83,000 tested, about 20% had one in any assay.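 Values shown are percent growth following 48 h exposure of cells in 96-well plates to a single concentration of compound; below 10 was considered active.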 Unmarked numbers belong to inactive results. Activity calls are given as the source filed them.

Among the test systems are NCI-H23 lung; NCI-H226 lung; NCI-H322M lung; HOP-62 NSCLC; NCI-H460 lung; HOP-92 NSCLC; NCI-H522 lung; A549/ATCC NSCLC; 786-0 renal; COLO 205 colon; DU-145 prostate; K-562 leukemia; MALME-3M melanoma; MDA-MB-231 breast; RXF 393 renal; SF-268 CNS; SF-295 CNS; SF-539 CNS; UACC-257 melanoma; M14 melanoma.
Common to all, as to assay: NCI-60 one-dose screen, 48 h (100 = growth as untreated, 0 = no growth, -100 = all killed)
Conditions in all cases: 10 µM unless noted

Consider `Cc1ccc(-c2nc(SCC(=O)Nc3nc(-c4ccc(Cl)cc4)cs3)[nH]c(=O)c2C#N)cc1`, for which the growth in the experiment on NCI-H23 lung was 95.1%; with NCI-H226 lung, 89.5%; with NCI-H322M lung it was 101%; in the experiment on HOP-62 NSCLC it was 94%; with NCI-H460 lung, 105%; in the experiment on HOP-92 NSCLC it was -13.3% (active). The growth with NCI-H522 lung is 77.5%; in the experiment with A549/ATCC NSCLC, 86.7%; in the experiment on 786-0 renal, 93.2%; with COLO 205 colon, 117%; in the experiment on DU-145 prostate, 103%; with K-562 leukemia it was 97.1%. In addition, the growth in the experiment with MALME-3M melanoma is 109%; in the experiment with MDA-MB-231 breast, 110%; in the experiment on RXF 393 renal, 114%; in the experiment with SF-268 CNS it was 98.1%; in the experiment with SF-295 CNS, 101%; in the experiment on SF-539 CNS, 117%. Besides, the growth in the experiment on UACC-257 melanoma is 88%; with M14 melanoma, 91.7%.

For `CN(C)CC#Cc1ccc2ncc(C#N)c(Nc3ccc(F)c(Cl)c3)c2c1`, the growth was 58.2% with NCI-H23 lung; 60.8% in the experiment on NCI-H226 lung; 14.9% with NCI-H322M lung; 67.8% in the experiment on HOP-62 NSCLC; 50.8% in the experiment on NCI-H460 lung; 56.1% with HOP-92 NSCLC. The growth is 45.3% in the experiment with NCI-H522 lung; 51% in the experiment with A549/ATCC NSCLC; 49.4% in the experiment on 786-0 renal; 71.3% with COLO 205 colon; 22.4% in the experiment on DU-145 prostate; 51.4% in the experiment with K-562 leukemia. The growth in the experiment on MALME-3M melanoma was 45.1%; in the experiment with MDA-MB-231 breast, 56.1%; in the experiment with RXF 393 renal, 32.4%; with SF-268 CNS, 59.2%; in the experiment with SF-295 CNS, 65.4%; with SF-539 CNS, 62.4%. Also, the growth with UACC-257 melanoma was 76%; with M14 melanoma, 40.5%.

In the case of `O=CN(SSN(C=O)C1CCCCC1)C1CCCCC1`, the growth in the experiment on NCI-H23 lung was 115%; in the experiment with NCI-H226 lung it was 91.9%; in the experiment on NCI-H322M lung, 110%; in the experiment with HOP-62 NSCLC, 95.4%; with NCI-H460 lung, 125%; in the experiment with HOP-92 NSCLC, 135%. In addition, the growth in the experiment on NCI-H522 lung is -25.1% (active); in the experiment on A549/ATCC NSCLC, 119%; with 786-0 renal it was 105%; in the experiment on COLO 205 colon, 113%; with DU-145 prostate, 115%; in the experiment on K-562 leukemia, 52.3%. The growth with MALME-3M melanoma was 73.9%; in the experiment with MDA-MB-231 breast, 102%; with RXF 393 renal it was 12.4%; in the experiment with SF-268 CNS, 103%; in the experiment with SF-295 CNS, 105%; in the experiment with SF-539 CNS, 102%. Further, the growth in the experiment on UACC-257 melanoma is 124%; in the experiment on M14 melanoma, 92.7%.

With `CC(=O)N1CCN(c2ccc(OCC3CO[C@](Cn4ccnc4)(c4ccc(Cl)cc4Cl)O3)cc2)CC1` (stereo not given in full), the growth was 78.3% in the experiment on NCI-H23 lung; 58.7% with NCI-H226 lung; 93.6% in the experiment with NCI-H322M lung; 74.4% in the experiment with HOP-62 NSCLC; 96.4% in the experiment with NCI-H460 lung; 61.4% with HOP-92 NSCLC. Moreover, the growth with NCI-H522 lung is 82.4%; with A549/ATCC NSCLC, 85.2%; in the experiment on 786-0 renal, 77.6%; in the experiment with COLO 205 colon it was 86.9%; in the experiment with DU-145 prostate, 105%; with K-562 leukemia it was 56.6%. Also, the growth is 77.4% in the experiment on MALME-3M melanoma; 77.5% in the experiment with MDA-MB-231 breast; 80.6% in the experiment on RXF 393 renal; 96% with SF-268 CNS; 97.6% in the experiment with SF-295 CNS; 91% with SF-539 CNS. Moreover, the growth is 83.7% with UACC-257 melanoma and 83.8% with M14 melanoma.

For `Cc1cccc2c1S/C(=C/c1ccc([N+](=O)[O-])cc1)C2=O`, the growth in the experiment on NCI-H23 lung was 91.3%; in the experiment on NCI-H226 lung it was 86.6%; with NCI-H322M lung, 96.3%; in the experiment with HOP-62 NSCLC it was 92.5%; in the experiment with NCI-H460 lung it was 106%; in the experiment with HOP-92 NSCLC, 105%. Further, the growth in the experiment on NCI-H522 lung was 93.1%; in the experiment with A549/ATCC NSCLC, 106%; with 786-0 renal, 106%; with COLO 205 colon, 114%; in the experiment with DU-145 prostate it was 106%; in the experiment with K-562 leukemia, 42.2%. Moreover, the growth with MALME-3M melanoma was 99.4%; with MDA-MB-231 breast, 103%; in the experiment with RXF 393 renal, 140%; in the experiment on SF-268 CNS, 103%; in the experiment with SF-295 CNS, 89.8%; with SF-539 CNS, 101%. Moreover, the growth with UACC-257 melanoma is 108%; with M14 melanoma, 98.2%.

Consider `CCCCCCCCCCCCCCCCCCOc1ccc(CC(=O)OCC[N+]2(C)CCCCC2)cc1`, for which the growth is 86.7% in the experiment with NCI-H23 lung; 101% in the experiment on NCI-H226 lung; 96.4% in the experiment on NCI-H322M lung; 101% in the experiment with HOP-62 NSCLC; 101% with NCI-H460 lung; 97.8% in the experiment with HOP-92 NSCLC. Also, the growth with NCI-H522 lung was 89.2%; in the experiment on A549/ATCC NSCLC, 88.9%; with 786-0 renal it was 92.8%; in the experiment on COLO 205 colon it was 103%; with DU-145 prostate, 107%; in the experiment with K-562 leukemia it was 83.9%. The growth with MALME-3M melanoma is 98.8%; with MDA-MB-231 breast it was 100%; in the experiment on RXF 393 renal it was 102%; with SF-268 CNS it was 100%; in the experiment with SF-295 CNS, 110%; in the experiment with SF-539 CNS it was 99.4%. Besides, the results for the growth in the experiment with UACC-257 melanoma and with M14 melanoma were 96% and 99.8%, respectively.

In the case of `Fc1cc2c(cc1Cl)N(c1ncnc3ccc(-c4cnc5cnccn45)cc13)CC2`, the growth with NCI-H23 lung was 83%; in the experiment on NCI-H226 lung, 92.8%; in the experiment with NCI-H322M lung, 80.7%; in the experiment on HOP-62 NSCLC it was 78.1%; in the experiment with NCI-H460 lung it was 98.9%; in the experiment on HOP-92 NSCLC, 87.4%. Besides, the growth in the experiment on NCI-H522 lung was 82.6%; in the experiment on A549/ATCC NSCLC it was 86.8%; with 786-0 renal it was 81.1%; in the experiment on COLO 205 colon it was 121%; in the experiment on DU-145 prostate, 74.7%; in the experiment with K-562 leukemia, 75.2%. The growth in the experiment with MALME-3M melanoma was 91.3%; in the experiment with MDA-MB-231 breast, 77.5%; with RXF 393 renal, 62%; in the experiment with SF-268 CNS it was 81%; in the experiment with SF-295 CNS it was 107%; in the experiment on SF-539 CNS it was 84.6%. For the same compound, the growth was 109% with UACC-257 melanoma and 80.2% in the experiment with M14 melanoma.

With `COc1ccc(NC(=O)n2nc(/C=C\c3ccc(O)c(OC)c3)cc2/C=C\c2ccc(O)c(OC)c2)cc1`, the growth with NCI-H23 lung is 43.9%; with NCI-H226 lung it was 87.2%; in the experiment on NCI-H322M lung it was 58.1%; with HOP-62 NSCLC, 32.7%; in the experiment with NCI-H460 lung, 14.2%; in the experiment on HOP-92 NSCLC, 89.1%. Also, the growth was -13.5% (active) with NCI-H522 lung; 27.3% in the experiment on A549/ATCC NSCLC; 32.1% with 786-0 renal; 107% in the experiment with COLO 205 colon; 27.2% in the experiment with DU-145 prostate; 9.25% (active) in the experiment on K-562 leukemia. For the same compound, the growth is 51.9% in the experiment with MALME-3M melanoma; 36.5% with MDA-MB-231 breast; 23% in the experiment with RXF 393 renal; 41.8% in the experiment with SF-268 CNS; 51.6% in the experiment on SF-295 CNS; 6.72% (active) with SF-539 CNS. In addition, the figures for the growth in the experiment with UACC-257 melanoma and in the experiment on M14 melanoma were 75.2% and 4.97% (active), respectively.
